# Screens deposited in PubChem BioAssay by National Center for Advancing Translational Sciences (NCATS).
# Shown are actives, neighbours in structure and some others; about 19% of the full set was active somewhere.
# DT40 TDP1 CPT: growth inhibition of DT40 Tdp1-/-;hTDP1 cells with camptothecin (screen for TDP1 inhibitors); chicken DT40 Tdp1-/-;hTDP1 cells + 20 nM CPT, ATP luminescence, 48 h; Potency, µM (highest dose often 46.2 µM), actives largely listed as inhibitors; hit rate 12% among 420,000; also: nearly all actives have a fitted effect of over 55% in size
#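 Cell growth measured by CellTiter-Glo luminescence after a minimum 48 h, 37 C compound exposure with 20 nM CPT in Tdp1-knockout DT40 cells stably expressing hTDP1, seeded 400/well; qHTS titration format.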
# BCR signal inh: chronic active BCR signaling inhibition; Potency, µM (doses to about 46.1 µM), usual class: inhibitors; ABC-DLBCL IkBa-CBG/CBR reporter, luminescence ratio, 4 h; hit rate 0.05% among 340,000; active = well fitted inhibition curve with a large enough effect in the signal ratio, with a control signal flat, not every such curve was filed as active; inconclusive = small, poorly fitted or top-dose-only effect, or effect the other way, or a change in a side signal; the % refers to the signal ratio
#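 TMD8 ABC-DLBCL cells carrying doxycycline-inducible green luciferase fused to IkappaBalpha plus unfused red luciferase were exposed to compounds (up to 46 uM) for 4 hrs at 37C. Activity came from the overlap-corrected green/red luminescence ratio.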
# SW480 rereplic: DNA re-replication induction in SW480 cells. SW480 DNA re-replication, Hoechst DNA content imaging, 48 h. Potency, µM (top dose mostly 46.1 µM), usual class: activators. hit rate 1.8% among 340,000. AID 624297; also: nearly all actives have a fitted effect of over 55% in size
#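 Compounds, transferred as 23 nL by pin tool, were incubated with cells for 48 hr; DNA content per nucleus was then quantified by Hoechst staining and fluorescence plate imaging.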
# IL1B secr inh: inhibitors of inflammasome signaling (IL-1 beta secretion) | THP-1 LPS/ATP IL-1B secretion, AlphaLISA, 16 h; stronger effect = lower value | activity change, % at 57.5 µM | hit rate 4.7% among 360,000; in the data active = activity change below about -50%; inconclusive = mostly about -30% to -49%
#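 THP-1 cells pretreated 1 hr with compounds (up to 57.5 uM final), then stimulated with LPS (250 ng/mL final) plus ATP (1.25 mM final); secreted IL-1B measured by AlphaLISA after 16 hr, decreased signal indicating inhibition.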
# MCF10A rereplic: DNA re-replication induction in MCF 10a cells; MCF 10A DNA re-replication, Hoechst nuclear intensity, 48 h; Potency, µM (highest dose often 46.1 µM), usual class: activators; hit rate 2.9% among 350,000; also: nearly all actives have a fitted effect of over 50% in size
# TDP1 cell noCPT: qHTS for Inhibitors of human tyrosyl-DNA phosphodiesterase 1 (TDP1): qHTS in cells in absence of CPT | DT40 Tdp1-/- hTDP1 cells, no CPT, ATP luminescence, 48 h | hit rate 15% among 420,000 | Potency, µM (doses to about 46.2 µM), hits mostly inhibitors | AID 686978, 2013; also: nearly all actives have a fitted effect of over 55% in size
#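 Growth of hTDP1-complemented DT40 Tdp1-knockout cells is measured by ATP luminescence after at least 48 hr compound exposure at 37 °C, with DMSO substituting for the 20 nM CPT used in the parallel screen.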
# Numbers stand for hits; - = inactive; ? = inconclusive; . = no result shown; [ ] = remark or other dose. Unless noted, calls follow the shape of the dose curve; as a rule, active = well fitted curve in the direction sought with a large enough effect; inconclusive = small, poorly fitted or top-dose-only effect, or another doubt; inactive = no such curve, though single readings can be large; an effect the other way counts as inactive or inconclusive.
SMILES,DT40 TDP1 CPT,BCR signal inh,SW480 rereplic,IL1B secr inh,MCF10A rereplic,TDP1 cell noCPT
CC(C)(C)c1ccc(OCCNCc2ccccc2)cc1,?,-,-,-93,-,?
CN(CCc1ccccc1)C(=O)c1ccc(NC(=O)Cc2ccc(NC(=O)C3CCN(C(=O)C4CCCC4)CC3)cc2)cc1,16µM,.,?,?,-,23µM
COC(=O)/C=C1\SC(N2CCOCC2)=C(c2ccc(OC)cc2)C1=O,-,?,-,-,?,-
CCOc1ncccc1C(=O)N1CCN(C(c2ccccc2)c2ccccc2)CC1,13µM,-,-,-90,?,13µM
C[C@@H]1O[C@@H](O[C@@H]2C(=O)c3c(O)cc(O)cc3O[C@H]2c2ccc(O)c(O)c2)[C@H](O)[C@H](O)[C@H]1O,-,-,-,-,-,-
N#CC(C#N)=C1NC2(CCCCC2)Cc2ccccc21,-,?,-,-,-,-
CC(=NCc1ccco1)c1c(C)[nH]n(-c2nc3ccccc3s2)c1=O,-,?,-,-,-,?
Cc1ccc(S(=O)(=O)Nc2ccc(-c3cn4ccc(C)cc4n3)cc2)cc1,?,-,0.731µM,-,20.6µM,14.6µM
Cc1ccc(NC(=O)C2CCCN(C(=O)c3ccc(Cl)cc3)C2)cc1 (configuration not stated),?,-,-,-,-,?
COc1ccc(CNC(=O)Nc2ccc3c(c2)c(=O)n(C)n3Cc2cccc(C(F)(F)F)c2)cc1,?,.,.,-,.,23.1µM
S=C(NCc1ccco1)NCC1CCCO1 (configuration not stated),-,-,-,-,-,-
CC(=O)c1ccc(N/N=C(/C(N)=O)C2=NC(C)(C)Cc3ccccc32)cc1,12µM,-,?,-,?,9.2µM
Oc1ccccc1-c1nnc(COc2ccccc2)o1,?,?,-,-,-,-
Fc1ccc(-n2ncc3c(SCc4cccnc4)ncnc32)cc1,?,-,-,?,?,?
CC1=NN(c2nc(N)nc(/C(C#N)=C/c3ccc([N+](=O)[O-])o3)n2)C(C)(C)C1,0.58µM,.,8.2µM,-,3.3µM,0.46µM
O=C(COc1ccccc1)Nc1ccc2nc(SCC(=O)N3CCCC3)sc2c1,?,.,.,.,.,23µM
C[C@@H]1CN([C@@H](C)CO)C(=O)c2cc(/C=C/c3ccccc3)cnc2O[C@@H]1CN(C)S(=O)(=O)c1ccc(F)cc1,-,.,.,-,.,-
CCOC(=O)Cc1csc(NC(=O)Cn2cnc3c2c(=O)n(C)c(=O)n3C)n1,16µM,-,-,-,-,-
O=C(NCC1CCN(Cc2ccccc2F)CC1)Nc1cccc(Br)c1,?,-,-,-84,-,16µM
C/C(=N\NC(=S)Nc1ccc(F)cc1)c1ccc2c(c1)OCCO2,0.92µM,-,?,-58.4,5.8µM,0.92µM
COc1ccccc1N(C1=NCCCS1)S(=O)(=O)c1ccc(C(C)(C)C)cc1,21µM,-,-,-,-,23µM
CC(=O)Nc1ccc(S(=O)(=O)NC2=NCN(C(C)C)CN2)cc1,-,.,.,.,.,-
Cc1cc(C(=O)N2CCC2(C)C(=O)O)c(C)o1 (configuration not stated),-,.,.,-,.,-
COc1ccc(/C=C/C(=O)c2cc(F)ccc2OC(=O)c2ccccc2C)cc1OC,0.92µM,?,1.2µM,-99,1.2µM,1µM
c1ccc(CNc2nc(NCCc3ccncc3)c3sccc3n2)cc1,18µM,.,.,-98,.,10µM
CCOc1ccc(CN(C)CC(=O)Nc2ccc([N+](=O)[O-])cc2Cl)cc1,?,-,-,-,-,18µM
CCc1nc(SCC(=O)N2c3ccccc3Sc3ccccc32)c2ccccc2n1,?,-,-,?,-,15µM
Cc1ccc(SCc2cc(=O)[nH]c(Nc3nc(C)c4cccc(C)c4n3)n2)cc1,?,-,-,-,-,16µM
